A number with no mark means an inactive call. Calls of active or inactive are those of the source.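 How the source made its calls: active means z-score of at least 1.8 in each of two replicates, scored against plate mean and spread of sample wells; inactive means the rest.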
Assay: viability rescue of complex I mutant cybrids, primary screen, cell-based, galactose medium, ATP luminescence (AID 1645843);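 further: positive z means more ATP and so rescue of galactose-driven cybrid death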
Details: complex I mutant cybrid cells, 72 h, stronger effect = higher value

Going from `CCCC(C)CN(CC)C1CCS(=O)(=O)C1` (stereo not drawn) to `CC(CCc1ccc(O)cc1)NC1CCCCCC1` (stereo not drawn), the z-score falls from -0.55 to -0.855.

Going from `Cc1cc(CN[C@@H](C)C(N)=O)c(C)s1` to `CCc1cc(-c2cccc(C)c2C)nc(N(C)C)n1`, the z-score rises from 0.04 to 1.21.

Compared with `NC1CCN(C2CCN(c3cccc(-c4ccccc4)c3)CC2)CC1`, `Cn1ccnc1-c1ccccc1C(=O)N1CCN(Cc2cccc(F)c2)CC1` is higher in z-score: -1.03 for the first, 0.355 for the second.

First: CC(C)Oc1ccc(Cl)cc1-c1nnc2ccc(Cl)cn12
Second: Cc1ccc2nc(Cn3cnc4ccc(F)cc4c3=O)cn2c1
The z-score of the first is higher: 0.31 for the first, -0.15 for the second.

Going from `COc1cccc2ccc(-c3ccccc3)nc12` to `Cc1cc(NC(=O)Cn2ccc(-c3cccc(F)c3)n2)n(-c2ccccn2)n1`, the z-score falls from -0.375 to -0.96.

Compared with `O=C(C1CCCCCC1)N1CCc2[nH]nc(C3CCC3)c2C1`, `O=C(C1CCCCCC1)N1CCC(n2cc(C3CC3)nn2)CC1` is lower in z-score: 0.435 for the first, -0.53 for the second.

Going from `CC1(C(=O)N2CCC(n3cc(C(C)(C)C)nn3)CC2)CCCO1` (stereo not drawn) to `COc1cc(N2CCN(Cc3ccc(F)cc3)C(=O)C2)ncn1`, the z-score rises from -0.79 to -0.36.

Going from `COCCN(C)Cc1ccc(-c2nc(C)c(C)c(=O)[nH]2)cc1` to `CCC(C)C(c1nc(C(C)C)no1)N1Cc2ccccc2C1=O` (stereo not drawn), the z-score rises from -0.545 to -0.17.

In the case of `c1ccc(Cn2ccnc2CNc2ncnc3nc[nH]c23)cc1`, the z-score is reported as -0.435.

With `Cc1ccccc1C1CCCN(C(=O)c2cc(C(C)C)no2)C1` (stereo not drawn) the z-score was 2.95 (active).

— PubChem BioAssay
